Rows were chosen to be rich in hits. Some 1.3% of all compounds tested hit in one or more screens of this group.
RGS4 inhibitor = blocks human RGS4-accelerated GTP hydrolysis; Transcreener GDP fluorescence polarization, RGS4-accelerated GTP hydrolysis; P49798; Potency, µM (series often up to 114 µM), inactives show at the highest dose activity change, negative = inhibition, usual class: inhibitors; hit rate 0.039% among 390,000; note: % is set by controls: 0 for no effect and ±100 for the full control effect; nearly all actives have a fitted effect of over 75% in size
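MLSMR compounds (23 nl, pin-transferred) preincubated 10 min at room temperature with a 500nM (2x) first reagent, then RGS4 at 900nM (2x) plus Transcreener GDP mix added; fluorescence polarization (620/688 nm) read before and after 90 min at 30 °C.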
EPAC2 antag = blocks human EPAC2 exchange factor; Potency, µM (highest dose often 114 µM), for the others: top-dose activity, negative = inhibition, usual class: inhibitors; Q8WZA2; EPAC2 GEF exchange of Rap1B-BODIPY-GDP, fluorescence; AID 720708; hit rate 0.18% among 360,000; note: % is set by controls: 0 for no effect and ±100 for the full control effect; nearly all actives have a fitted effect of over 45% in size
BRCA1 expr up = BRCA1 expression activation; MCF7-BRCA1-FFLuc reporter, luminescence, 48 h; response scale: scaled: vehicle 0%, 10 µM genistein 100%; Potency, µM (highest dose often 46.1 µM), without a hit: at the highest dose activation, hits mostly activators; hit rate 1.1% among 380,000; note: nearly all actives have a fitted effect of over 80% in size
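MCF7-BRCA1-FFLuc cells, 2000/well in phenol-red-free MEM, attached 2 h then treated 48 h at 37 C. Luciferase luminescence read 15 min after reagent; normalized to genistein maximum activation (10microM) and DMSO, concentration-response fitted.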
EPAC2 agonist = EPAC2 (human) agonism; Potency, µM (doses to about 154 µM), for the others: at the top dose activation, hits mostly activators; EPAC2 activation, biochemical qHTS; response scale: 100% = 6.5 mM cAMP response; Q8WZA2; hit rate 0.079% among 360,000; AID 720711; note: nearly all actives have a fitted effect of over 50% in size
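EPAC2 (100 nM) mixed with Rap1B loaded with BODIPY-GDP (250 nM) plus 50 uM unlabeled GDP; compounds pinned in, 5 min RT, then read every 5 min for 30 min (ex 480, em 540 nm). Normalized to cAMP control.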
EPAC1 antagonist = antagonists of human EPAC1 | EPAC1 GEF assay, Rap1b-BODIPY-GDP exchange fluorescence | Potency, µM (top dose mostly 115 µM), for inactives: top-dose activity change, negative = inhibition, most hits filed as inhibitors | hit rate 0.14% among 360,000 | AID 720709;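 note: plate controls were vehicle for no effect and positive control for full effect; nearly all actives have a fitted effect of over 50% in size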
Target sequence (O95398 whole entry, looked up): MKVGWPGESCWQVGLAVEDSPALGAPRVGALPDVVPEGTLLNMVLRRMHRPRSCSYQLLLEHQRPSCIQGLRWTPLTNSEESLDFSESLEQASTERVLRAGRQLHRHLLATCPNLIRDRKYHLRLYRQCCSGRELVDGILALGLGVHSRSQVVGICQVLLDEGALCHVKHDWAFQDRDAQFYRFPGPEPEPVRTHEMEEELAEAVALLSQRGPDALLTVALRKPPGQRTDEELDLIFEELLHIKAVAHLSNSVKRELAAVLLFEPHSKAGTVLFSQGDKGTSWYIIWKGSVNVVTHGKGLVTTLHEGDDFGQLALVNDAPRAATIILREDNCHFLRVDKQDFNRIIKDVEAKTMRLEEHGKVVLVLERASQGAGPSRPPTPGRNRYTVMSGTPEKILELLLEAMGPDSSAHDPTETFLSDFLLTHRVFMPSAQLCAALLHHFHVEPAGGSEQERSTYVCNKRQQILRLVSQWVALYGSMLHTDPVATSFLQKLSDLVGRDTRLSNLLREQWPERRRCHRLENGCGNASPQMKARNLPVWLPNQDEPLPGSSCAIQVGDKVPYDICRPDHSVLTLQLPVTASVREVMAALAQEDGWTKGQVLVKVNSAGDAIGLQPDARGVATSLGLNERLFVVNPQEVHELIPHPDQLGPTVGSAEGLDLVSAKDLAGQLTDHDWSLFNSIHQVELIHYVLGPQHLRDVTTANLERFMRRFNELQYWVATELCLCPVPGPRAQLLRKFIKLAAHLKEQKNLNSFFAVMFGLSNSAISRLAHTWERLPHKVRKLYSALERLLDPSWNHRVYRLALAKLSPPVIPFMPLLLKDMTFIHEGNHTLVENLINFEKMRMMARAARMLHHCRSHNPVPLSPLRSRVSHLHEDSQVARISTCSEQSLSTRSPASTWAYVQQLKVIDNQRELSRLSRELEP
EPAC1 ag = activates human EPAC1 exchange factor; O95398; EPAC1 agonist qHTS, biochemical assay; response scale: 100% = response to 6.5 mM cAMP; Potency, µM (series often up to 154 µM), for the others: at the highest dose activation, usual class: activators; hit rate 0.073% among 360,000; AID 720707; note: nearly all actives have a fitted effect of over 60% in size
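Normalized to 6.5 mM cAMP, activity reflects EPAC1-catalysed release of BODIPY-GDP from Rap1B, followed kinetically over 30 min at 480 nm excitation, 540 nm emission. Reaction contained 100 nM EPAC1, 250 nM Rap1B-BODIPY-GDP, 50 uM GDP.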
An asterisk follows results filed as active; ? = inconclusive; · = no result given; [ ] = remark or other dose. Calls come from the whole dose curve; as a rule, active = well fitted curve in the direction sought with a large enough effect; inconclusive = small, poorly fitted or top-dose-only effect, or another doubt; inactive = no such curve, though single readings can be large; an effect the other way counts as inactive or inconclusive. Potency is the fitted concentration of half-maximal effect.

SMILES	RGS4 inhibitor	EPAC2 antag	BRCA1 expr up	EPAC2 agonist	EPAC1 antagonist	EPAC1 ag
CC1CCCC(C)N1C(=O)c1cc(-c2cccs2)on1 (configuration not stated)	34%	-1%	16µM*	14%	-14%	8%
CCOC(=O)c1oc2ccc(CNCCO)c(Cl)c2c1C	12%[11.4 µM]	-5%	11µM*	-1%	-3%	10%
CC(C)Oc1ccc(C(=O)NCc2cccs2)cc1	-4%	-4%	13µM*	10%	-2%	6%
O=[N+]([O-])c1cc2c(c3cccnc13)COCO2	-50%	-1%	-38%	10%	-11%	2%
O=C(OCCN1C(=O)c2cccc3c(N4CCOCC4)ccc(c23)C1=O)c1cccc(Cl)c1	11%	170%	-57%	-44%	65%	25µM*
O=C(NCc1ccccn1)/C(=C/c1ccco1)NC(=O)c1ccccc1	-13%	11%	-15%	-6%	-1%	0%
COc1ccc(NC(=O)c2cc(S(=O)(=O)N(Cc3ccccc3)c3ccccc3)ccc2Cl)cn1	-12%	-1%	-40%	9%	?	13%
COc1cc2c(cc1N)-c1ccc(N)cc1C2=O	·	-10%	10µM*	2%	10%	3%
Cc1ccc(SCc2cc(=O)c3c(=O)n(-c4ccccc4)[nH]c3[nH]2)cc1	-9%	-23%	5%	0%	79µM*	-1%
CCn1c(C)nc2cc(C(=O)NNS(=O)(=O)c3ccccc3F)ccc21	-4%	-1%	31%	-4%	0%	0%
CCCC/C=C1\CCc2c([nH]c3ccccc23)C1=O	-37%	4%	1.4µM*	2%	-29%	-5%
Cc1ccc(C)c(NC(=O)N2CCc3ccccc3C2)c1	21%	-6%	3.5µM*	4%	12%	8%
Cc1[nH]c2ccc(C(=O)NCCCN3CCCCC3)cc2c1C	-7%	9%	25%	2%	1%	-6%
CN(C)C(=O)CNc1ccn2nc(-c3cccc(Cl)c3)cc2n1	·	0%	5µM*	17%	-10%	-5%
N/C(=N\OC(=O)/C=C/c1ccccc1)c1cccnc1	-4%	7%[57.1 µM]	10µM*	12%	6%	11%
CC(C)(C)OC(=O)N1CCC(C(=O)N2CCCCCC2)CC1	4%	2%	8%	10%	-5%	0%
CCOc1ccc(N(C(=O)c2snc(C(N)=O)c2N)C(C(=O)NC2CCCC2)C(C)C)cc1 (configuration not stated)	-11%	-13%	-15%	12%	-20%	15%
Fc1ccccc1-c1nnc2c3ccccc3nc(N3CCOCC3)n12	33%	10%	-25%	8%	-10%	-1%
Fc1ccc(-c2ccnc3nc(N4CCOCC4)nn23)cc1	-22%	2%	13%	-2%	0%	7%
COc1ccc(NC(=O)CN2CCN(CC#N)CC2)cc1	-15%	-3%	-6%	-2%	-9%	-6%
COc1cc2[nH]c(=S)n(C3CCCC3)c(=O)c2cc1OC	-31%	10%	-22%	-10%	3%	2%
Cn1cccc1C(=O)C(=O)Nc1ccccc1	16%	1%	7.1µM*	2%	-6%	0%
COc1ccc(-n2c(C)n[nH]c2=O)cc1	7%	0%	0%	6%	-13%	1%
CCCN1C(=O)c2ccccc2NC1c1ccc(OC)cc1OC (configuration not stated)	-10%	32µM*	-6%	3%	-12%	8%
N/C(=N\OC(=O)c1ccc(Cl)cc1)c1ccc(Cl)cc1	3%	13%	11µM*	14%	7%	2%
COc1ccc2cc(C(=O)NCCc3ccccc3)[nH]c2c1	13%	4%	4.5µM*	4%	-2%	8%
O=C1NC(=O)C2(CCC(C(=O)O)C2)N1 (configuration not stated)	-15%	?	0%	?	-9%	15%

Screens as filed in PubChem.
